Bioassay records as filed in PubChem.
TDP1 cell CPT = DT40-hTDP1 cell growth loss with CPT; chicken DT40 Tdp1-/-;hTDP1 cells + 20 nM CPT, ATP luminescence, 48 h; Potency, µM (doses to about 46.2 µM), without a hit: top-dose activity change, negative = growth inhibition, usual class: inhibitors; 420,000 tested, 12% active; AID 686979; note: % is set by controls: 0 for no effect and ±100 for the full control effect; nearly all actives have a fitted effect of over 55% in size
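Chicken DT40 Tdp1-/- cells stably complemented with human TDP1 were seeded at 400 cells/well in medium containing 20 nM camptothecin, exposed to pin-transferred compounds, and grown at 37 °C for at least 48 hr. Viability was read as ATP luminescence.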
TDP1 cell noCPT = qHTS for Inhibitors of human tyrosyl-DNA phosphodiesterase 1 (TDP1): qHTS in cells in absence of CPT; AID 686978, 2013; DT40 Tdp1-/- hTDP1 cells, no CPT, ATP luminescence, 48 h; Potency, µM (top dose mostly 46.2 µM), inactives show at the highest dose activity change, negative = growth inhibition, usual class: inhibitors; 420,000 tested, 15% active; note: % is set by controls: 0 for no effect and ±100 for the full control effect; nearly all actives have a fitted effect of over 55% in size
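Readout: luminescence from CellTiter-Glo after 30 min in the dark at RT. Cells: DT40 Tdp1-/- with stable hTDP1, 400/well. Exposure: compounds alone, ≥48 hr, 37 °C.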
TDP1 block = inhibitors of human tyrosyl-DNA phosphodiesterase TDP1 | Potency, µM (top dose mostly 130 µM), for the others: at the top dose activity change, negative = inhibition, usual class: inhibitors | AID 485290 | recombinant TDP1, AlphaScreen DNA substrate cleavage | 350,000 tested, 0.28% active; note: % is set by controls: 0 for no effect and ±100 for the full control effect; nearly all actives have a fitted effect of over 40% in size
Target sequence (Q9NUW8 whole entry, looked up): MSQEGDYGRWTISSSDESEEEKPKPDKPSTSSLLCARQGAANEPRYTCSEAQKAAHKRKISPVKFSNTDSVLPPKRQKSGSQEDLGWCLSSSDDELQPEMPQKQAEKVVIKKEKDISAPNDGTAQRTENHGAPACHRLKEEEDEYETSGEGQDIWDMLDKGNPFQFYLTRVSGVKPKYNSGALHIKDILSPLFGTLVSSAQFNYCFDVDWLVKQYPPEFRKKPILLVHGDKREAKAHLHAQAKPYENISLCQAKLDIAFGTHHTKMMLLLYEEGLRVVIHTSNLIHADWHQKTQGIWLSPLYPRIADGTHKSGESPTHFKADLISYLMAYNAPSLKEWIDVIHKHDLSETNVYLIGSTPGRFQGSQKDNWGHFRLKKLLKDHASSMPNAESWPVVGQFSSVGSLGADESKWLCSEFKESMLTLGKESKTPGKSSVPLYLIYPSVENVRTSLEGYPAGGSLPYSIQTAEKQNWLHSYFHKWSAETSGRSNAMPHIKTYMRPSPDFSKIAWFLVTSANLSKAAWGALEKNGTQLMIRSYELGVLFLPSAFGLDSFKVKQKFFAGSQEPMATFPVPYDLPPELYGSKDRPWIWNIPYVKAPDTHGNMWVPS
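Tdp1 1 nM final; 15 min RT w/ cpd; substrate 15 nM, 5 min; beads 10 ug/ml, 10 min; AlphaScreen read. Neg ctrl: no enzyme.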
ClpP mod = qHTS Assay for Activators of ClpP | 340,000 tested, 1.9% active | purified B. subtilis ClpP, FRET peptide cleavage, 20 min | Potency, µM (series often up to 57.5 µM), without a hit: at the top dose activity change, negative = active; active = well fitted falling curve with a large enough effect; inconclusive = small, poorly fitted or top-dose-only effect; inactive = no such curve, though single readings can be large or run the other way; note: the source files actives as falling curves though it sought activators and does not explain the sign; nearly all actives have a fitted effect of over 65% in size
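ClpP 10 microg/mL final, pH 8 Tris/KCl buffer with BSA, glycerol, Tween-20; compound pinned in; FRET-FV substrate; RT 20 min; Ex320/Em430; ΔFRET vs ADEP 5.8 microM, DMSO, no enzyme.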
The depositor's hits bear a star; [ ] = remark or other dose. Sampled rows, rich in hits. Any-hit rate of the full collection: about 17%. Unless noted, calls come from the whole dose curve; as a rule, active = well fitted curve in the direction sought with a large enough effect; inconclusive = small, poorly fitted or top-dose-only effect, or another doubt; inactive = no such curve, though single readings can be large; an effect the other way counts as inactive or inconclusive. Potency is the fitted concentration of half-maximal effect.

How did CC(C)(C)OC[C@H](NC(=O)c1[nH]cnc1C(=O)Nc1ccccc1F)C(=O)OC(C)(C)C do in these assays?
TDP1 cell CPT: 21µM*; TDP1 cell noCPT: 21µM*; ClpP mod: 3%

How did COc1ccc(CCNc2nc3c(-c4cccc(C(F)(F)F)c4)nnn3c3ccccc23)cc1OC do in these assays?
TDP1 cell CPT: inconclusive; TDP1 cell noCPT: 16µM*; TDP1 block: -1%; ClpP mod: 6%

Results for O=C(Nc1ccccc1)c1cc(N2CCOCC2)nc2ccccc12 ?
TDP1 cell CPT: -17%; TDP1 cell noCPT: inconclusive; TDP1 block: -3%; ClpP mod: -5%

Results for Oc1ccc(Nc2nc(-c3ccccc3O)nc3ccccc23)cc1 ?
TDP1 cell CPT: inconclusive; TDP1 cell noCPT: inconclusive; ClpP mod: 2%

What do the screens show for `CCCCN(C)S(=O)(=O)c1ccc(C(=O)Nc2nnc(-c3ccco3)o2)cc1`?
TDP1 cell CPT: 7.3µM*; TDP1 cell noCPT: 6.5µM*; TDP1 block: 9%

Results for Cc1cc(NC(=O)c2ccc(C)s2)n(-c2ccccc2)n1 ?
TDP1 cell CPT: -3%; TDP1 cell noCPT: 3%; TDP1 block: -4%; ClpP mod: 2%

How did COc1ccc(/C=N/NC(=O)c2cccnc2)cc1CSc1ccccn1 do in these assays?
TDP1 cell CPT: 6.5µM*; TDP1 cell noCPT: 6.5µM*

What do the screens show for `CC(C)C(NS(=O)(=O)c1ccc2c(c1)oc(=O)n2C)C(=O)NCc1ccccc1` (configuration not stated)?
TDP1 cell CPT: -13%; TDP1 cell noCPT: 2%; TDP1 block: 2%; ClpP mod: 0%

What do the screens show for `C[C@H]1CN([C@@H](C)CO)S(=O)(=O)c2ccc(Br)cc2O[C@H]1CN(C)C(=O)Cc1ccccc1`?
TDP1 cell CPT: inconclusive; TDP1 cell noCPT: inconclusive; ClpP mod: 2%

How did O=C(NNC(=O)c1cc2ccccc2cc1O)Nc1ccc(Br)cc1 do in these assays?
TDP1 cell CPT: 12%; TDP1 cell noCPT: 5%; TDP1 block: 2%[56.1 µM]; ClpP mod: 28µM*

What do the screens show for `COCCC1CCCCN1C(=O)c1cccc(OC2CCN(S(C)(=O)=O)CC2)c1` (configuration not stated)?
TDP1 cell CPT: 0%; TDP1 cell noCPT: 2%; TDP1 block: 1%; ClpP mod: -2%

Results for CC(=O)OCC1OC(C#CCCc2ccccc2)C=CC1OC(C)=O (configuration not stated) ?
TDP1 block: 3%[21 µM]

How did COc1ccc2cc(C#N)c(SCC(=O)Nc3nonc3C)nc2c1 do in these assays?
TDP1 cell CPT: -12%; TDP1 cell noCPT: inconclusive; TDP1 block: 9%

Results for CC(Oc1ccccc1)C(=O)Nc1c(C(=O)Nc2cccc(F)c2)oc2ccccc12 (configuration not stated) ?
TDP1 cell CPT: inconclusive; TDP1 cell noCPT: inconclusive; TDP1 block: 6%; ClpP mod: inconclusive

What do the screens show for `Cc1ccc(CNC(=O)CNC(=S)N(Cc2ccccc2)Cc2cccnc2)cc1`?
TDP1 cell CPT: inconclusive; TDP1 cell noCPT: 26µM*; TDP1 block: 1%

How did Cc1ccc2nc(-c3cccc(SC4CCCCC4)c3)c(NC3CCCCC3)n2c1 do in these assays?
TDP1 cell CPT: 21µM*; TDP1 cell noCPT: 16µM*; TDP1 block: 3%; ClpP mod: inconclusive

How did CCn1c(=O)n(CC)c2cc(N3CCCC3)c(NC(=O)c3cccc(C)c3)cc21 do in these assays?
TDP1 cell CPT: 21µM*; TDP1 cell noCPT: 16µM*; TDP1 block: 5%; ClpP mod: -12%

Results for Cc1ccccc1Cn1c(=O)n(CC2CCC(C(=O)N3CCOCC3)CC2)c(=O)c2sccc21 (configuration not stated) ?
TDP1 cell CPT: inconclusive; TDP1 cell noCPT: inconclusive; TDP1 block: 1%; ClpP mod: -1%

How did Cc1ccccc1NC(=O)COc1ccc2oc(=O)cc(C)c2c1 do in these assays?
TDP1 cell CPT: -21%; TDP1 cell noCPT: inconclusive; TDP1 block: -6%; ClpP mod: -26%
